# Laboratory results reported in paper PMC8384837, “Expanding the binding specificity for RNA recognition by a PUF domain”.
# Molecular target: PUM1 PUF domain R1-SGE (Homo sapiens, UniProt Q14671 828-1176, R864G;Q867E)
# Test: yeast three-hybrid, YBZ-1, SC-Leu-His + 0.5 mM 3-AT, 4 days
# Conditions: tags: N-Gal4 AD-HA kept; label: inside an RPR1-promoter hybrid RNA with tandem MS2 sites; ssRNA
# Method in brief: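 The interaction score is the log change in how often each variant appears, from input to selection. Frequencies came from PCR-amplified, Illumina-sequenced repeat regions of Pumilio-1 PUF domain libraries grown in strain YBZ-1 (LexA–MS2 coat fusion, HIS3 reporter) alongside matching RNA elements. Input plates were SC-Leu and selection plates were SC-Leu-His + 0.5 mM 3-AT, each for four days, and the log2 calculation used a pseudocount of 1 where a variant was absent.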
# PUM1 PUF domain R1-SGE, sequence (Q14671 828-1176 R864G/Q867E): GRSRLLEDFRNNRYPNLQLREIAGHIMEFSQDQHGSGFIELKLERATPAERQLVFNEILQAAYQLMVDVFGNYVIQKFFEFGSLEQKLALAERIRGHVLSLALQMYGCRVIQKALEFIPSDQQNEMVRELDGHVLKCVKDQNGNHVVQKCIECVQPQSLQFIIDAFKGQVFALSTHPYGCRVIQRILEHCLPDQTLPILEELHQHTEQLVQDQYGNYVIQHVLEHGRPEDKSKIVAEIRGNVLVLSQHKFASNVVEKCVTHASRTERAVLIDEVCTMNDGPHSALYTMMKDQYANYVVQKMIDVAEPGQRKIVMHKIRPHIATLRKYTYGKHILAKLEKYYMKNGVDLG
row,Sequence,binding signal
1,GGCUAGAACUAGUGGAUCCCCCGGCGCCCGGCGGCUCGAGCCCGGGUAAGUGUAAAUUGUCUGCAUGCCGCCGGGCGCCAUGCCUGCAGGUCGACUCUAGAAAACAUG,3.87 log2 enrichment (interaction score)
2,GGCUAGAACUAGUGGAUCCCCCGGCGCCCGGCGGCUCGAGCCCGGGUAAGUGUAAAUCGUCUGCAUGCCGCCGGGCGCCAUGCCUGCAGGUCGACUCUAGAAAACAUG,1.55 log2 enrichment (interaction score)
3,GGCUAGAACUAGUGGAUCCCCCGGCGCCCGGCGGCUCGAGCCCGGGUAAGUGUAAAUGGUCUGCAUGCCGCCGGGCGCCAUGCCUGCAGGUCGACUCUAGAAAACAUG,5.2 log2 enrichment (interaction score)
